# Measurements reported in the supplement of paper PMC12632987.
# Biological target: GABARAPL2, P60520
# Assay: median log2 fold change of GCK-ALFA target abundance (FLAG IP / Myc IP barcode read proportion) (log2 ratio); each designed protein is fused to an ALFA-tag nanobody in HEK293 cells to bring the named protein to FLAG-tagged glucokinase (GCK); Myc marks an untargeted standard; higher = target protein stabilised (more abundant)
# Conditions: target protein: 3xFLAG-MCP-GCK-ALFA reporter; HEK293 landing pad (RPLP)
# Outline: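 Sequencing of reverse-transcribed, amplified circular RNA barcodes from anti-FLAG and anti-Myc immunoprecipitates provided the readout for an ALFA-nanobody-fused binder library recombined into HEK293 landing-pad cells. Those cells were induced with 2 μg mL^−1 doxycycline, transfected with a plasmid expressing a FLAG-tagged target and a Myc-tagged standard, and lysed after 48 h. Target abundance is the per-binder median log2 ratio of FLAG to Myc barcode read proportions. Only barcodes at a proportion of ≥10^−7 in both replicates and binders with ≥3 barcodes per replicate were kept, with a 10^−6 pseudocount added before the two replicates were pooled.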
# GABARAPL2, P60520, sequence (P60520 whole entry, the tested form may be a part): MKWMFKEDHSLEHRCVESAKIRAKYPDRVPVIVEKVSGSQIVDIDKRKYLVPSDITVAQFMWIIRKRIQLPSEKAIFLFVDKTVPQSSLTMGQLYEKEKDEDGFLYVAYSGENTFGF
row,Binder,median log2 fold change
1,GBRAPL2_0_7246 (protein) MEELKKELLSLSLEEAKKKIKELAEKVIKLIKEDPEKGIEEAEKLTEVFAEVLVERKDEELKKVVEEAVEKIVEEVKKVDPKAAAYIDAIYGSALMEVEG,0.169
2,GBRAPL2_0_7245 (protein) MEELLEKLLSLSLEEAKKKIKELAEKAIKLIKEDPEKGIKEAEKLAEVFAEVLEKRKDEELLKVIEEAIDKIVKEVAKVDPNAAAYIDAIFGSAIMEVEG,0.154
3,GBRAPL2_0_7234 (protein) KEELLKELLSLSLEEAKKAIKELAEEVIKLIKEDPEKGIEKAIELAEVFAEYLIERKDEELAKVIDEAIDKIVKEVEKVDPNAAAEIASEIGSAIYEVES,0.244
4,GBRAPL2_0_7240 (protein) MEALKAELLALSLEEAIARIEALTDEAVALIRADPEAGLAAAEELVEVLAEVVVERKDERLEEAVEAATDRLAAVVAEVDPREAAYLRAIMGSAIAEVES,0.0165
5,GBRAPL2_0_7239 (protein) MEELLKELLSLSLEEAKKKIKEKTEEAVKLIRKDPEKGLKYAEELVEVFAEVVVERKNEELEEVVDEATDRLVEEAAKIDPNEAAYLAAIRGSAIAEVEL,0.0745
6,GBRAPL2_0_7247 (protein) MEELLKELLELSVEEAKKKIKELAKKAVELIKKDPEKGLEEAEKLAEVFAEYLEETKNEELAEAVDEAARLLVEEAEKVDPNAAAYIASEVGSALLDLEM,-0.0333
7,GBRAPL2_0_7237 (protein) MEELLEKLLSLSLEEAKKEIKKLADEVIELLRKDPEKGKEAAEELAEVFSEYLEKTKNEELEEVIDEAIDKIVEEMSKIDPREAAYIDSIFGSAIMEVEG,-0.0207
8,GBRAPL2_0_7254 (protein) MEKLLKELLSLSVEEAQKAIKEEAEKVVKYLKEDPEKGLEKAEELAEVFAELLKERKDEKLEETIEEAIDKIVKEAAKIDPNKAAYIAAIIGSALYEVES,0.0528
9,GBRAPL2_0_7223 (protein) MEKLKEEMLKLSIEEASKKAVETVKEMVESGKYSLEEIEEKIEAMAEVLGELLKKEKKEEAEEIAIKAADEIRKILEKKDPNLAAFAYSEIGAEIMEARE,0.33
10,GBRAPL2_0_7232 (protein) MEEKIEELKKLSVEEAAKYFVETVKEAVESGKYSLEEIAELIEKMAEVLGEKLKEVKKEEAIDIAAKAADEVRKILSKLDPNLAAYAASEIGAEIMEAWS,0.0832
11,GBRAPL2_0_7252 (protein) MEELLKELLSLSLEEAKAAIEKLAEEVIKLIEKDPEKGLKAAEELAEVFAEYLIERKNEELEEAIVKAIDKLVKEVAKVDPNKAAYIDSIIGSAIMEVEG,0.0463
12,GBRAPL2_0_7249 (protein) MEEELKELLSLSTEEAKKKIKEKAKEVIELIKKDPEEGLKAAEELAEIFAEYLEKTKNEELEEVIDEAIDEIVKEVAKVDPNEAAYIDAIIGSAIMEVEG,-0.0458
13,GBRAPL2_0_7224 (protein) MEEWIEKLKKLSIEEAAALVVEKIKELVESGKYSLEEIAEIVEKLARVLGEKLKEENKEEGLDLAAKAADEIRKILEKVDPNLAAFADSEIGSEIMEASS,0.136
14,GBRAPL2_0_7225 (protein) MEEELEKLKKLSIEEAAKYVVEKVKELVESGKYSLEEIADIVEKLARVLGEKLKEENKEEGLDLAAKAADEIRKILSKLDPNLAAYADSEIGAEIMEASS,-0.0692
15,GBRAPL2_0_7230 (protein) IEERVEEMSKLSIEEAAAYAVEKVREMAESGEYSLEEIEEFVEKAAEVLGKKLKEEKKEEGLDIAAEAAREIREILSKVDPRLAALAESEIGAAIMEAEL,0.138
16,GBRAPL2_0_7255 (protein) LEEVLKKMKESSIEEAVELAKEEADRLVADPSVTPEEFEEAAVALLEVLAEKAKEEKTEEALELLEEAVDYLTELAKKVDPDVAAFIDTYGGSLLYELEE,-0.088

row,Binder,median log2 fold change
1,GBRAPL2_0_7238 (protein) AEELLKKLLEASVEEAIAAIKEAAEKAVKEIEKDPEAGLKAAEELAEVFAEVIIERKNEEVIKAVEEAADRIVAAAAKVDPNAAAYIASIIGSALYEYES,0.0105
2,GBRAPL2_0_7251 (protein) MEELLEELLSLSLEEAKKKIKELAEKVIKLIKEDPEKGLEEAEKLAKVFAEYLIETKNEELEKVIDEAIDKIVKEVAKIDPNKAAYIDAIIGSAIMEVES,-0.108
3,GBRAPL2_0_7227 (protein) IEEKIKEMSKLSIEEAAKKAVELVKEMAESGKYSLEEIEEFVEAAAEVLGKKIKEEKKEEGLDIADEAARKIREILSKVDPRLAAYAASEIGAAIMEAIS,0.213
4,GBRAPL2_0_7243 (protein) MEELLKELLSLSLEEAKAAIKELAEEAIKLIREDPEKGIKYAEELMEVFAEVLEKRKDEELLKVIEEAVEKIVEEVAKVDPNEAAYIDAIFGSAVMEVEG,0.0124
5,GBRAPL2_0_7253 (protein) KEELLEKLLSLSIEEAIKEVKKLAEEVIKYIKEKPEEGLKKAEELAEIFAELIEARKDEKLIKAVEEAIEKIVEEAKKIDPNEAAYIASIIGSALYEVES,0.152
6,GBRAPL2_0_7244 (protein) MEELLKRLLSLSLEEAKKEIKELAEKVIKLIREKPEEGIKAAEELMEVFAEVLVERKDEELEEVVEEAVDAIVEEVAKVDPNAAAYIDAIFGSAIMEVEG,-0.291
7,GBRAPL2_0_7226 (protein) MEETLEKIKKLSIKEAAEYVVEKVEELVKSGKYSLEEIEEIVSALADELGEKLKKENKEEGLDYAAEAADRIREILSKLDPNLAAFAYSEIGSEIMEAES,0.24
8,GBRAPL2_0_7233 (protein) MEEIVEELKKLSVEEAAEYFVKKVKEMVESGKYSLEEIEELIEKLAEVLGEKLKKNKKEEDLDIAAEAADKVREILLKRDPNLAAFAASEIGAEIMEAWS,0.0153
9,GBRAPL2_0_7242 (protein) MEELLEELLSLSLEEAKARIRELAEEAIKLLKEDPEEGKKYAEELVEVFAEVLEKTKNEELREVIEEEVDRIVKEAAEIDPNFAAYLASIMGSAIYEVES,0.159
10,GBRAPL2_0_7250 (protein) MEELLKELLSLSLEEAKKKIKELTEEVIKLIEKDPKKGLEKAIELAEIFAEYLIERKNEELEEVIDEAIDKLVKKVAEVDPNEAAYIDAIIGSAIMEVEG,-0.0651
11,GBRAPL2_0_7241 (protein) MEELLKRLLSLSLEEAKAEIKRLAEEVIKLIKEDPEKGKKEAEELVEVFAEYLIKSKNEELLEVIEEEVDKIVKEVAKIDPNFAAYLDSIIGSAIAEVES,0.00211
12,GBRAPL2_0_7229 (protein) IEEEIEEMKKLSIEEAAKRAVELVKEMAESGKYSLEEIAEFVEKAAEVLGEKLKEEKKEEGLDIAAEAADEIRKILSKIDPNLAAYAASEIGSEIMEVIS,-0.0242
13,GBRAPL2_0_7248 (protein) MEELLKELLSLSTEERKKKIKELAKEAVKLIKEDPEKGLEAAIELAEVFAKVIEETKNEEIAEVVDEAIDLIVKEAAEVDPNAAAEIASIVGSALLELEM,0.0975
14,GBRAPL2_0_7236 (protein) MEELLKRLLSLSLEEAKKEIKELAEKAIKLIKKDPEKGIKYAEELAKVFAEYLEKTKNEELAEVIDEAIDKIVEEVAKVDPNAAAAIASEIGSALYEVES,0.224
15,GBRAPL2_0_7256 (protein) LEEVLEEMKKLSIEEAAKLAKEYAEKLLADPSVTPEEFLEAIEKLLEVLAEKVKEEKTEEALEIFEEAVDYFTALAAKIDPNLAADVATYGGSLLYEIEE,0.0867
16,GBRAPL2_0_7228 (protein) IEEEIEKISKLSIEEAAKAAVELVKEMAESGKYSLEEIEEFVEKAAEVLEKKIKEEKKEESLDIAAETADEVRKILEKIDPNLAAYAASEIGSGIMEAIS,0.048
